Compounds with a hit are over-represented: about 9.5% of the library has one in this group of screens.
SARS PLpro yeast = qHTS of Yeast-based Assay for SARS-CoV PLP; hit rate 0.19% among 330,000; Potency, µM (highest dose often 32.9 µM), for inactives: at the top dose activity, positive = growth rescue, usual class: activators; AID 485353, 2010; S. cerevisiae expressing SARS-CoV PLpro, growth rescue; also: 0% is about no effect; nearly all actives have a fitted effect of over 55% in size
Pf growth 96h = Primary qHTS for delayed death inhibitors of the malarial parasite plastid, 96 hour incubation | P. falciparum luciferase reporter growth, 96 h | Potency, µM (doses to about 28.7 µM), inactives show at the highest dose activity change, negative = inhibition, actives largely listed as inhibitors | hit rate 6.9% among 320,000; active = well fitted inhibition curve with a large enough effect; inconclusive = small, poorly fitted or top-dose-only effect, or another doubt; inactive = no such curve, though single readings can be large or run the other way; also: % is scaled to controls: 0 for no effect and ±100 for the full control effect
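Parasite growth measured via integrated firefly luciferase reporter in P. falciparum. Infected erythrocytes at 2% hematocrit, 0.05% parasitemia final were treated 96 hours at 37 C under 5% CO2, and luminescence was read.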
Pf growth 48h = Primary qHTS for delayed death inhibitors of the malarial parasite plastid, 48 hour incubation; P. falciparum luciferase growth in erythrocytes, 48 h; Potency, µM (doses to about 28.7 µM), without a hit: at the top dose activity change, negative = inhibition, hits mostly inhibitors; AID 504832, 2011; hit rate 5.9% among 310,000; active = well fitted inhibition curve with a large enough effect; inconclusive = small, poorly fitted or top-dose-only effect, or another doubt; inactive = no such curve, though single readings can be large or run the other way; also: % is scaled to controls: 0 for no effect and ±100 for the full control effect
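Parasite viability was followed by luminescence of a genomically integrated firefly luciferase. Cultures held 0.1% parasitemia at 2% hematocrit (final), incubated under 5% CO2 at 37 C.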
NS1 inh = qHTS Assay for Inhibitors of Influenza NS1 Protein Function; Potency, µM (titrated, usually from 46.1 µM), without a hit: at the top dose activity, positive = more growth; hit rate 0.4% among 270,000; also: actives are rising curves; nearly all actives have a fitted effect of over 50% in size
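Compounds were scored for reversing the slow growth caused by influenza A NS1 in S. cerevisiae, measured by optical density at 600 nm. Assay medium contained 2% galactose at pH 6.0; NS1-free yeast of the same strain were the positive control.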
RE007 growth inh = qHTS Assay for Inhibitors of the HIV-1 protein Vpr; S. pombe RE007 Vpr strain, BacTiter-Glo ATP luminescence, 24 h; Potency, µM (titrated, usually from 92.2 µM), inactives show at the top dose activity change, negative = less growth, actives largely listed as inhibitors; hit rate 0.21% among 360,000; AID 651644, 2012; active = well fitted falling curve with a large enough effect; inconclusive = small, poorly fitted or top-dose-only effect; inactive = no such curve, though single readings can be large or run the other way; also: % is scaled to controls: 0 for no effect and ±100 for the full control effect; nearly all actives have a fitted effect of over 50% in size
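Fission yeast RE007 carrying one integrated HIV-1 vpr copy, seeded at OD 0.01 in PMG+AL medium with 23 nL pinned compound. Grown 24 h at 30 degrees; viability read by BacTiter-Glo luminescence after 5 min.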
* = called active by the depositor; ? = inconclusive; . = no result given; [ ] = dose if it differs, or a comment. Unless noted, calls follow the shape of the full dose curve. Potency is read from the fitted curve at half-maximal effect.

SMILES | SARS PLpro yeast | Pf growth 96h | Pf growth 48h | NS1 inh | RE007 growth inh
O=C(O)c1[nH]c(=O)[nH]c(=O)c1F | 0.8% | 0.0033µM* | 0.0117µM* | -1.1% | -0.7%
O=[N+]([O-])c1cnn(-c2nc(-c3ccccc3)cc(C(F)(F)F)n2)c1 | 15.2% | 1.8% | 17.3% | -5.8% | 4.7%
O=c1[nH]c(C2CCN(S(=O)(=O)c3ccccc3)CC2)nc2c1nnn2Cc1cccc(Cl)c1 | 2.4% | 4.8% | ? | 22.3% | -0.6%
COc1ccccc1N1Cc2ccccc2C1 | -2.7% | ? | 13.1µM* | 8.7% | -15.9%
Cc1ccc(S(=O)(=O)NC23CC4CC(CC(C4)C2)C3)cc1 | 1.2% | ? | 14.7µM* | . | -4.5%
COc1ccc(C)cc1NS(=O)(=O)c1ccccc1 | . | . | . | . | -5.7%
CCOC(=O)C1(C)NC(c2ccco2)C2C(=O)N(CC)C(=O)C21 (stereo unspecified) | 3.1% | 2.94µM* | -3.0% | 4.0% | -12.5%
CCC(C)NC(=O)c1ccc(Cl)c(S(=O)(=O)Nc2ccccc2N2CCOCC2)c1 (stereo unspecified) | 9.6% | ? | ? | . | -10.3%
Cc1cc(/C=C2/NC(=O)N(Cc3ccccc3F)C2=O)c(C)n1-c1ccccn1 | -7.6% | ? | 9.28µM* | 28.6% | -10.3%
CC(C)NC1=C(Cl)C(=O)c2ccccc2C1=O | 24.2% | 0.928µM* | . | -85.4% | ?
Cc1cccc(C)c1-c1ccc(CN2C(CC(C)C)C(=O)N(Cc3cn(CCO)nn3)CCS2(=O)=O)cc1 (stereo unspecified) | . | . | . | . | -11.5%
CCCn1c(SCC(=O)N2CCN(C(C)=O)CC2)nc2sc3c(c2c1=O)CCC3 | 4.3% | 13.1µM* | ? | 6.4% | 11.3%
CN(CCOc1ccc(Cl)cc1)CC(O)c1ccccc1 (stereo unspecified) | 1.3% | ? | 9.28µM* | 0.1% | -24.2%
COC(=O)c1cccc(NC(=O)Nc2ccc(Cl)cc2)c1 | -1.3% | -41.2% | 166.1% | -3.2% | 8.6%
CC(=O)c1cccc(N(C(=O)c2ccccn2)C(C(=O)NC2CCCCC2)c2ccccc2)c1 (stereo unspecified) | 0.1% | 10.4µM* | -25.6% | 0.0% | 5.8%
Cc1cc(C2=NNC(=NC3CC3)SC2)c(C)n1-c1ccccc1F | -24.7% | ? | ? | ? | -0.4%
CCOc1ccc(CN2CCN(Cc3[nH]c4ccccc4c3C)CC2CCO)cc1 (stereo unspecified) | -0.8% | 10.4µM* | ? | 5.4% | 6.2%
CC(C)NC(=O)c1ccc2c(c1)N(Cc1ccccc1)C(=O)C(C)(C)O2 | -6.2% | 145.6% | ? | 11.3% | -2.8%
CN(CC(=O)Nc1cc(Cl)ccc1-n1cncn1)Cc1ccccc1N1CCOCC1 | . | . | . | . | 11.0%
Cc1ccc(S(=O)(=O)Nc2cccnc2Oc2ccc(Cl)cc2)cc1 | -3.6% | ? | ? | -6.6% | 13.6%
CCCc1nc2ccc(NC(=O)c3cccs3)cc2c(=O)n1Cc1ccc(Cl)cc1 | 25.3% | 2.2% | 0.465µM* | 18.6% | -4.9%
COCCNC(=O)CNC(=S)N(Cc1ccccc1)Cc1cccnc1 | -13.5% | 11.7µM* | 7.3% | 1.6% | 1.6%
O=C(N/N=C1/CC2CCC1C2)c1cc2ccccc2cc1O (stereo unspecified) | -5.8% | 9.28µM* | ? | 7.6% | -18.2%
Cn1c(=O)c2c(nc(CN3CCN(C(c4ccccc4)c4ccccc4)CC3)n2CC(N)=O)n(C)c1=O | 7.2% | ? | . | -2.6% | -8.4%
O=C(c1ccc(Cl)cc1)N1CCN(c2nc(N3CCCCC3)nc(N3CCCCC3)n2)CC1 | . | . | . | -32.2% | .
SMILES | SARS PLpro yeast | Pf growth 96h | Pf growth 48h | NS1 inh | RE007 growth inh
COc1ccc(NS(=O)(=O)c2cc(NC(=O)/C=C/c3ccccc3OC)ccc2N2CCCCC2)cc1 | -6.1% | 1.04µM* | 1.04µM* | -2.3% | -1.2%
CC(C)C(=NO)c1ccccc1 | . | . | . | . | -8.8%
CCCC(=O)OCCNc1cc(SCc2ccco2)c2nonc2c1[N+](=O)[O-] | 5.7% | ? | -19.3% | -4.5% | 0.2%
S=C(NCC1CCCO1)Nc1cccc2ccccc12 (stereo unspecified) | 0.3% | 1.04µM* | 11.8% | -2.3% | -5.7%
O=C(Nc1cc(=O)c2ccccc2o1)N1CCCCC1 | -4.2% | 5.22µM* | 4.65µM* | 4.5% | 1.7%
O=C(N/N=C/c1cn(Cc2ccccc2)c2ccccc12)c1cccnc1 | -4.1% | 15.3% | ? | 25.3% | -7.3%
Cc1nc(=O)c(-c2ccccc2)c(C)n1-c1ccccc1 | 1.7% | 7.8% | 2.4% | 16.6% | -18.9%
O=C(COC(=O)C1CC(=O)N(Cc2ccco2)C1)Nc1nc(-c2ccc(F)cc2)cs1 (stereo unspecified) | 3.3% | . | . | . | 3.9%
CCOc1cc(CNc2cccc3[nH]c(C)nc23)ccc1OC | -2.2% | 18.2% | 11.7µM* | 7.8% | -11.6%
CC(C)(Oc1ccc(C2CCCc3ccccc32)cc1)C(=O)O (stereo unspecified) | . | -6.9% | -7.0% | . | .
CC(=O)c1c(C)oc2ccc(N(C(=O)C3CCCCC3)S(=O)(=O)c3cc([N+](=O)[O-])ccc3C)cc12 | 16.6% | 3.7µM* | 12.0% | 13.2% | -17.1%
CCN(CC)S(=O)(=O)c1ccc(-c2nnco2)cc1 | 8.8% | 13.1µM* | -26.0% | 4.1% | 0.0%
CC(=O)c1c(O)ccc2c(-c3ccccc3)cc(=O)oc12 | 12.3% | 14.8% | 12.2% | -29.1% | ?
OC1CCCN(c2c3c(nc4cc(-c5cccc(Cl)c5)nn24)CCC3)C1 (stereo unspecified) | -23.3% | 0.0% | 4.65µM* | -44.6% | 2.2%
Oc1ccc(N2CCN(Cc3cc4c(cc3Br)OCCO4)CC2)cc1 | -1.4% | 13.1µM* | 11.7µM* | 15.1% | -18.4%
Cn1ncc([N+](=O)[O-])c1C(=O)Nc1cccc2ccccc12 | -0.9% | 2.33µM* | 16.2% | 5.1% | 7.6%
CCN1CCN(c2cc(-c3ccccc3)nc3cc(-c4cccc(F)c4)nn23)CC1 | 10.6% | 11.7µM* | ? | -11.0% | 23.9%
CCN(CC)S(=O)(=O)c1ccc(C(=O)Nc2cc3oc4ccccc4c3cc2OC)cc1 | 9.2% | ? | -13.3% | -4.3% | -1.6%
COc1ccc(N2CCN(C(=O)c3cccc(N4C(=O)C5CC=CC(C)C5C4=O)c3)CC2)cc1 (stereo unspecified) | 5.5% | 43.4% | 21.5% | 2.1% | 25.8%
COc1ccc(N2Cc3ccccc3C2)cc1Cl | 0.6% | 27.4% | ? | -6.0% | -17.2%
COC(CNc1nc(SC)nc2sc3c(c12)CCN(C)C3)OC | 0.4% | 5.22µM* | ? | 1.0% | 3.4%

High-throughput results: PubChem BioAssay, National Center for Advancing Translational Sciences (NCATS)
